Where “and” joins values, the source holds several entries; their conditions need not be identical. Equal values may be shown once. Hit rate of the full screen: of about 310,000 compounds, about 1,000 (0.32%) were called active. The rule behind the calls is not given here. The list is a sample of the results. Entries with a potency or affinity are not part of this list.

The assay in a line: PhoP regulon inhibitors, Salmonella typhi PhoP promoter GFP reporter, confirmatory (AID 1850).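 Note: 0% = induced wells with vehicle and 100% = uninduced wells.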 Conditions: fluorescence, 4 h, at 50 µM, stronger effect = higher value.
In general, inhibition refers to the relative decrease from the control value, in per cent. As to `Cc1ccsc1/C=C(\C#N)C(=O)NCc1cccnc1`, the inhibition was -18.9% (inactive).
On to `CCOc1ccccc1NC(=O)c1oc2ccccc2c1NC(=O)C1CCCO1` (stereo not drawn), for which the inhibition was 0.28% (inactive).
On to `CCOC(=O)C1(Cc2cccc(F)c2)CCN(CC(O)CO)CC1` (stereo not drawn), for which the inhibition was 1.5% (inactive).
As to `CCOC(=O)C1CCN(Cc2cc(C(C)(C)C)c(O)c(C(C)(C)C)c2)CC1`, the inhibition was -7.6% (inactive).
On to `COc1ccc(OC)c(/C=N/NC(=O)c2[nH]ncc2Br)c1`, for which the inhibition was -1.03% (inactive).
On to `COc1ccc(/C=N/NC(=O)c2[nH]ncc2Br)c(OC)c1`, for which the inhibition was 4.69% (inactive).
For `CC(=O)c1ccc(NC(=S)NCc2ccc(Cl)cc2Cl)cc1`, the inhibition was -6.96% (inactive).
For `CCn1c(=S)sc2c(=O)n(CC(=O)Nc3ccc(Cl)cc3)c(C)nc21`, the inhibition is 1.24% (inactive).
As for `O=C(CN1CC[n+]2c(-c3cccs3)csc21)c1ccc(Br)cc1`, the inhibition is -5.14% (inactive).
To `O=C(CN1CC[n+]2c(-c3ccccc3)csc21)c1ccc(Br)cc1` belongs 7.36% (inactive).
Consider `C/C(=N/Oc1nc(C)cc(C)n1)c1ccccc1`, for which the inhibition is -15.4% (inactive).
Take `Cc1c(C)[n+](=O)c(-c2ccc(Br)cc2)c(C)n1[O-]`: the inhibition was 4.2% (inactive).
In the case of `Cc1cc(/C=C2\SC(=O)NC2=O)c(C)n1-c1ccc(N(C)C)cc1` it was -4.88% (inactive); in that of `Cc1cc(/C=N/O)c(C)n1-c1ccccc1`, -9.52% (inactive); in that of `CC[n+]1c(/C=C/c2ccc(N(C)C)cc2)ccc2ccccc21`, 1.34% (inactive).
Regarding `C[n+]1c(/C=C/c2ccc(O)cc2)ccc2ccccc21`, the inhibition is 10.8% (inactive).
On to `CC1(C)CC(=O)C(C(=O)Cc2ccccc2[N+](=O)[O-])C(=O)C1`, for which the inhibition is 2.13% (inactive).
To `COc1cc2nc(Nc3ccc(C)c(Cl)c3)nc(N)c2cc1OC` belongs 5.86% (inactive).
For the molecule `COc1cc2nc(Nc3ccc(C)c(C)c3)nc(N)c2cc1OC`, the inhibition is -4.96% (inactive).
To `COc1ccc(Nc2nc(C)c3ccccc3n2)cc1` belongs 1.01% (inactive); to `CCOc1ccc(Nc2nc(N)c([N+](=O)[O-])c(NCc3ccccc3)n2)cc1`, -9.51% (inactive).
Turning to `COc1ccc(Cl)cc1Nc1nc(N)c2ccccc2n1`, the inhibition was 2.43% (inactive).
To `Nc1nc(Nc2ccc(Cl)cc2)n[nH]1` belongs 1.12% (inactive); to `COc1ccc(Nc2nc(N)c3ccccc3n2)c(OC)c1`, 4.67% (inactive).
With `CCOc1ccc(Nc2ncnc(N)n2)cc1`, the inhibition is 20.7% (inactive).
On to `CCOC(=O)CSc1nnc2n1C(C)(C)Cc1ccccc1-2`, for which the inhibition was 11.2% (inactive).
To `Cc1cc2n(n1)C(c1ccco1)Nc1ccccc1-2` (stereo not drawn) belongs -1.68% (inactive); to `COc1cc2ncnc(NCc3ccc(C)o3)c2cc1OC`, 1.27% (inactive).
With `CCOC(=O)N/N=C/c1ccccc1OCc1ccc(Cl)cc1`, the inhibition is 2.12% (inactive).
In the case of `O=c1[nH]c(C2CCCN(S(=O)(=O)c3ccccc3F)C2)nc2c1nnn2Cc1ccccc1Cl` (stereo not drawn) it was 0.52% (inactive); in that of `CCN(CC)CC(=O)Nn1c(C)nc2c(ncn2-c2ccccc2)c1=O`, 2.92% (inactive).
In the case of `CCCN(CCC)CC(=O)NCC1(c2ccccc2)CCOCC1` it was 5.98% (inactive); in that of `CCOc1ccccc1NC(=O)c1cc(-c2cc(OC)c(OC)c(OC)c2)nc2ccccc12`, 6.2% (inactive).
`CC(=O)Nc1ccc(NC(=O)[C@H](C)NC(=O)c2ccco2)cc1`: the inhibition was 2.64% (inactive).
Take `CCOC(=O)c1oc2ccccc2c1COC(=O)CNC(=O)c1ccccc1OC`: the inhibition was -8.98% (inactive).
On to `CCOc1ccc(-c2noc(CCC(=O)NC3CCCCC3)n2)cc1OC`, for which the inhibition was -7.76% (inactive).
Regarding `Fc1cccc(Nc2nc(Cl)nc(Cl)n2)c1`, the inhibition is -6.69% (inactive).
In the case of `COc1cc2nc(Nc3cccc(F)c3)nc(N)c2cc1OC`, the inhibition is -16.8% (inactive).
Consider `COc1ccc(C)cc1Nc1nc(N)c2ccccc2n1`, for which the inhibition is 2.42% (inactive).
For `NNc1nc(Nc2ccccc2)nc(Nc2ccccc2)n1`, the inhibition was -2.45% (inactive).
Take `CC(=O)c1ccc(OCC(O)CN2CCN(c3ccc(F)cc3)CC2)cc1` (stereo not drawn): the inhibition is 9.79% (inactive).
To `C[C@H]1CN=C(N(C)C)N1CCCC1CCCCC1` belongs -3.79% (inactive); to `CCOC(=O)N1CCN(CCC(=O)c2ccc(OC)cc2)CC1`, 19.1% (inactive).
Regarding `O=C(CCN1CCOCC1)c1ccc(Cl)cc1`, the inhibition is 5.47% (inactive).
Regarding `CCOC(=O)N1CCN(CCC(=O)Nc2cccc(Br)c2)CC1`, the inhibition was -10.1% (inactive) and 1.14% (inactive).
On to `CCOC(=O)N1CCN(CCC(=O)Nc2ccc(Br)cc2)CC1`, for which the inhibition is -11.9% (inactive).
As to `CCOC(=O)n1cc(-c2cnc(CNC(=O)C(C)(c3ccccc3)c3ccccc3)o2)c2ccccc21`, the inhibition was -3.78% (inactive).
Consider `Cc1ccc(C(=O)NCC(=O)Nc2cccc(C(F)(F)F)c2)cc1`, for which the inhibition is 7% (inactive).
In the case of `CCCN1CCN(CCCNC(=S)Nc2ccc3nc(N4CCN(CC)CC4)cc(C)c3c2)CC1` it was 2.52% (inactive).
On to `Cn1cc(P(=S)(N2CCOCC2)N2CCOCC2)cc1P(=S)(N1CCOCC1)N1CCOCC1`, for which the inhibition was -5.57% (inactive).
Consider `CN(C)S(=O)(=O)c1ccc(S(=O)(=O)N(CC(=O)Nc2ccccc2)CC2CCCO2)cc1` (stereo not drawn), for which the inhibition was 9.84% (inactive).
To `CC1CCCN(C(=O)COC(=O)Cc2c(F)cccc2Cl)C1` (stereo not drawn) belongs 8.14% (inactive).
Consider `CN1CCC(=C2c3ccccc3CCc3sccc32)CC1`, for which the inhibition was 4.53% (inactive).
To `CN1CCC(=C2c3ccccc3CC(=O)c3sccc32)CC1` belongs -11.1% (inactive) and 6.89% (inactive) and 11.9% (inactive); to `C[N+]1(C)CCC(=C2c3ccccc3CC(=O)c3sccc32)CC1`, -5.91% (inactive).
For `Clc1ccc2c(c1)CCc1cccnc1C2=C1CCNCC1`, the inhibition is 9.72% (inactive).
For the molecule `COc1ccccc1CNC(=O)c1ccc(N2CCOCC2)c([N+](=O)[O-])c1`, the inhibition is 3.84% (inactive).
On to `O=C(O)c1ccccc1C(=O)Nc1ccc(Oc2ccc3ccccc3c2)cc1`, for which the inhibition was -5.98% (inactive).
Consider `O=S(=O)(Nc1ccc(-n2cnnn2)cc1)c1ccc(F)c(F)c1F`, for which the inhibition is -6.29% (inactive).
On to `Cc1cc(NCCN2CCOCC2)c2ccc3ccccc3c2n1`, for which the inhibition was 0.49% (inactive).
Turning to `COc1ccc2nc(C)cc(NCCN3CCOCC3)c2c1`, the inhibition was 3.31% (inactive).
In the case of `CN1CCN(C2=Cc3ccccc3Sc3cc(F)c(F)cc32)CC1`, the inhibition was 56.3% (inactive).
With `CN1CCN(c2nc(-c3ccc(Cl)c(Cl)c3)nc3ccccc23)CC1`, the inhibition is -3.79% (inactive).
For the molecule `CN1CCN(c2ccc(F)cc2N)CC1`, the inhibition is -23.4% (inactive).
On to `CN1CCN(C2=Cc3ccc(Cl)cc3Sc3ccc(F)cc32)CC1`, for which the inhibition is 2.54% (inactive).
Turning to `CN1CCN(C2=Nc3cc(F)ccc3Cc3ccccc32)CC1`, the inhibition is 10.2% (inactive).
Regarding `CN1CCN(c2ccc(Cl)cc2N)CC1`, the inhibition was 5.42% (inactive).
With `COc1ccc(N(CC(=O)Nc2ccc(C(C)C)cc2)S(=O)(=O)c2c(C)noc2C)cc1`, the inhibition was -9.48% (inactive).
For the molecule `COc1ccccc1NC(=O)CSc1nnc(Cc2ccccc2)o1`, the inhibition is -0.38% (inactive).
In the case of `CCC(=O)OC1(Cc2ccc(CC)cc2)CC(C)N(C)CC1C` (stereo not drawn) it was -0.84% (inactive).
As to `CCOC(=O)C1(CCOC)CCN(Cc2ccncc2)CC1`, the inhibition was -5.83% (inactive).
For `O=C(Oc1c(CN2CCOCC2)cc(Cl)c2cccnc12)c1ccccc1`, the inhibition was 9.08% (inactive).
For the molecule `Oc1c(CN2CCCCC2)cc(COCc2ccccc2)c2cccnc12`, the inhibition was -6.03% (inactive).
In the case of `COc1ccc(CN2CCN(C)CC2)cc1OCc1ccccc1` it was 0.01% (inactive); in that of `Oc1c(CN2CCOCC2)cc(-c2ccccc2)cc1CN1CCOCC1`, 9.41% (inactive).
In the case of `Cc1cccc(OCC(=O)Nc2nnc(-c3ccco3)s2)c1`, the inhibition was 5.97% (inactive).
To `CCOc1ccc2nc(N3CCCC(C(=O)NCCCN4CCCCC4)C3)sc2c1` (stereo not drawn) belongs 6.31% (inactive); to `CCN(CC(N)=O)S(=O)(=O)c1ccc(Br)cc1`, 4.08% (inactive); to `N=c1n(CCN2CCCCC2)c2ccccc2n1CC(O)c1cccc(Br)c1` (stereo not drawn), 2.9% (inactive).
In the case of `N=c1n(CCN2CCCC2)c2ccccc2n1CC(O)c1ccc(Cl)c(Cl)c1` (stereo not drawn) it was 27.1% (inactive); in that of `CCCn1c(=N)n(CC(=O)c2ccc(Cl)c(Cl)c2)c2ccccc21`, -5.11% (inactive).
For `N=c1n(CCN2CCOCC2)c2ccccc2n1CC(=O)c1ccc(Cl)c(Cl)c1`, the inhibition is 20.6% (inactive).
As to `CC1=NN(c2nc(C)cc(C)n2)C(=O)C1CCC(C)C` (stereo not drawn), the inhibition is 2.35% (inactive).
Regarding `Cc1cc(C)nc(NC(=O)c2cccs2)c1`, the inhibition is -2.29% (inactive).
On to `Cc1cccc(NS(=O)(=O)c2c(C)nc3scc(C)n3c2=O)c1`, for which the inhibition was -24.5% (inactive).
`COC(=O)C1CSC(C(=O)OC)N1C(=O)CN1CC(C)OC(C)C1` (stereo not drawn): the inhibition is -2.04% (inactive).
Turning to `O=c1ccn([C@@H]2O[C@H](CO)[C@@H](O)[C@H]2O)c(=O)[nH]1`, the inhibition was -0.0767% (inactive).
As to `O=c1[nH]c(=O)n(C2OC(CO)C(O)C2O)cc1Br` (stereo not drawn), the inhibition is -19.2% (inactive).
`Cc1cc(C)nc(CCNC(=O)c2cc(COc3c(C)cccc3C)on2)n1`: the inhibition is -3.31% (inactive).
On to `CC(C)Oc1ccc(C(=O)NCC(=O)OCC(=O)N(C)Cc2cccs2)cc1`, for which the inhibition is 2.06% (inactive).
As for `CCn1c(C)cc(C)c(C#N)c1=O`, the inhibition is 7.92% (inactive).
With `CCN(CC)CCn1c(=N)n(CC(O)COc2ccccc2)c2ccccc21` (stereo not drawn), the inhibition was 15.1% (inactive).
For the molecule `CCCCn1c(=N)n(CC(O)COc2cccc(C)c2)c2ccccc21` (stereo not drawn), the inhibition was 9.29% (inactive).
On to `CCCn1c(=N)n(CC(O)COc2cccc(C)c2)c2ccccc21` (stereo not drawn), for which the inhibition was 3.8% (inactive).
For the molecule `N=c1n(CCN2CCCCC2)c2ccccc2n1CC(O)COc1ccccc1` (stereo not drawn), the inhibition was 28% (inactive).
For the molecule `COc1ccc(OCC(O)Cn2c(=N)n(CCN3CCCCC3)c3ccccc32)cc1` (stereo not drawn), the inhibition is 20.8% (inactive).
Take `Cc1ccc(OCC(O)Cn2c(=N)n(CCN3CCOCC3)c3ccccc32)cc1` (stereo not drawn): the inhibition is 14% (inactive).
To `Cc1ccc(SCC(=O)OCC(=O)NCCC2=CCCCC2)cc1` belongs 9.93% (inactive).

(Values after PubChem BioAssay AID1850 (Southern Research Specialized Biocontainment Screening …, 2009).)
